Screening data as filed in PubChem BioAssay.
Shown are actives, neighbours in structure and some others; about 0.96% of the full set was active somewhere.
Fluorescein autfl: fluorescein region autofluorescence; actives 0.91% (n = 59,000); Compound autofluorescence, 480/540 nm, fluorescein-equivalent; stronger effect = higher value; max fluorescein-equivalent concentration, M; AID 593; in the data active = max fluorescein-equivalent concentration above about 10 nM; inconclusive = between about 1.1 nM and that limit
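Read-out is intrinsic compound fluorescence at 480/540 nm (excitation/emission), expressed as dye-equivalent concentration using a fluorescein standard series run on every plate. Compounds sat 15 min at room temperature in 100 mM Tris, pH 8.0.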
TexasRed autofl: compound fluoresces in the Texas Red spectral region; Compound fluorescence, Texas Red channel, 547/618 nm; stronger effect = higher value; max dye-equivalent concentration, M; actives 0.06% (n = 59,000); AID 587; in the data active = max dye-equivalent concentration above about 10 nM; inconclusive = between about 1.1 nM and that limit
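Spectral interference profiling: each compound concentration's relative fluorescence, read with a 547 nm excitation and 618 nm emission filter pair, was normalized to a per-plate Texas Red standard curve.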
A647 fluor: compound fluoresces in the A647 spectral region; 59,000 tested, under 10 active; Compound fluorescence, A647 channel (570/671 nm), Tris buffer; max dye-equivalent concentration, M; AID 592;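 note: values scaled relative to a standard on each plate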
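Tris 100 mM pH 8.0; cpd + A647 stds pin-transferred; 15 min RT; CCD imager, ex 570/em 671. Output = A647-equivalent conc. per cpd conc.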
A488 autofl: compound autofluorescence in A488 spectral region. compound autofluorescence, A488 spectral region, dye equivalency; Compound Type: qHTS ECL - MLSMR. max dye equivalency, M. actives 0.1% (n = 59,000)
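Compounds pin-transferred into 100 mM Tris buffer, pH 8.0, incubated 15 min at room temperature, then imaged with 480 nm excitation/540 nm emission filters. Fluorescence converted to Alexa 488 dye-equivalent concentration via an on-plate six-point A488 standard curve.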
Rhodamine fluor: compound fluoresces in the rhodamine spectral region; Rhodamine-region fluorescence, 547/598 nm, Tris buffer; stronger effect = higher value; max dye-equivalent concentration, M; actives 0.05% (n = 59,000); AID 594; in the data active = max dye-equivalent concentration above about 11 nM; inconclusive = between about 1.1 nM and that limit
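Compound fluorescence in 100 mM Tris, pH 8.0, read after 15 min at room temperature with 547 nm excitation and 598 nm emission. Output is dye-equivalent concentration from an on-plate rhodamine standard series.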
Resorufin fluor: compound fluoresces in the resorufin spectral region. Compound fluorescence, resorufin region 547/598 nm, buffer; stronger effect = higher value. max dye-equivalent concentration, M. actives 0.04% (n = 59,000). AID 588
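Read-out: intrinsic compound fluorescence at ex 547/em 598 nm after 15 min at RT in pH 8.0 Tris (100 mM). Values expressed as resorufin-equivalent concentration from per-plate standard series.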
* = called active by the depositor; i = inactive; ? = inconclusive; ! = a repeat was not active. Unless noted, the rule behind the calls is not given here.

SMILES	Fluorescein autfl	TexasRed autofl	A647 fluor	A488 autofl	Rhodamine fluor	Resorufin fluor
CCCN(CCc1ccccc1)[C@H]1CCc2c(O)cccc2C1	i	i	1e-09	i	i	i
CC1=CC(=C(C#N)c2nc3ccccc3s2)C=C(C)N1Cc1ccco1	1.9e-07M*	i	3.5e-08	?	i	i
CCCOc1cc(N)ccc1C(=O)OCCN(CC)CC	?	i	2.5e-08	i	i	i
CC(=O)Oc1ccc(/C=C\C(=O)C[C@@H]2O[C@@H](Oc3cc(OC(C)=O)c4c(c3)O[C@@H](c3ccc(OC(C)=O)cc3)CC4=O)[C@H](OC(C)=O)[C@H](OC(C)=O)[C@@H]2OC(C)=O)cc1	1.3e-08M*	i	5.2e-09	i	i	i
CCCCCCCCCCCCCCC/C=C\[C@H](O)[C@@H](NC(=O)CCCCCCCCCCCCC)OC (tested in a mixture with another compound)	?	?	5.2e-08	i	i	i
COc1ccc2nc(N3CCCC3)c(C#N)cc2c1	7.2e-08M*	i	1e-09	?	i	i
CCNc1c2c3c(cccc3n(C)c1=O)C(=O)c1ccccc1-2	2.5e-06M*	?	4.2e-09	1.4e-07M*	1.2e-08M*	?
CCn1c(CSc2nnc3ccccn23)nc2cc(C(=O)O)ccc21	1.4e-08M*	1.1e-07M*	6.6e-08	i	7.1e-08M*	4.7e-08M*
CCN1C(=O)c2cccc3c(S(=O)(=O)Nc4ncccc4C)ccc1c23	?	i	2.5e-08	i	i	i
CN[C@@H]1[C@H](O)[C@H](NC)[C@@H]2O[C@]3(O)C(=O)C[C@@H](C)O[C@H]3O[C@@H]2[C@H]1O	i	i	2.3e-08	i	i	i
CCCn1c(=NC(=O)c2ccncc2)c(C#N)cc2c(=O)n3cccc(C)c3nc21	1.2e-08M*	i	9.1e-09	i	i	i
N[C@@H]1C=CC=C(C(=O)O)C1	?	i	2.1e-09	i	i	i
O=C(NCc1ccc(F)cc1)C1CCN(C(=O)NCc2ccccc2)CC1	1e-08M*	i	1e-09	i	i	i
Fc1ccc(Br)cc1C1C=C(c2ccc(Br)s2)Nc2ncnn21 (stereo not drawn)	?	i	3.4e-09	i	i	i
Cc1oc(C)c2c(=O)ccc3c(c12)OC(N)=C(C#N)C3c1ccccc1Cl (stereo not drawn)	1.5e-08M*	i	1e-09	i	i	i
O=C(O)/C=C\[C@H](O)c1ccc(Cl)cc1	?	?	1.2e-08	i	i	i
Cc1cc(N=Cc2c(O)n(-c3ccc4c(c3)OCO4)c(=O)c3ccccc23)ccn1	?	?	2.3e-09	i	i	i
CN[C@H]1[C@H](O)[C@@H](O[C@@H]2[C@H](O)[C@@H](O[C@H]3OC(CN)=CC[C@H]3N)[C@@H](N)C[C@H]2N)OC[C@@]1(C)O	?	i	1e-09	i	i	i
C[C@H]1CN(S(=O)(=O)c2cccc3cnccc23)CCN1	i	?	5.2e-09	i	i	i
N[C@H]1[C@@H](C(=O)O)[C@H]2C=C[C@H]1C2	?	i	4.4e-08	i	i	i
CCCn1c(=N)c(C(=O)NCc2ccc3c(c2)OCO3)cc2c(=O)n3cccc(C)c3nc21	1.4e-08M*	i	2.6e-09	i	i	i
COC(=O)C1=C(C)NC(C)=C(C(=O)OCCN(C)Cc2ccccc2)[C@@H]1c1cccc([N+](=O)[O-])c1	?	i	2.6e-08	i	i	i
Cc1cc(-c2ccco2)c(C#N)c2nc3ccccc3n12	1.6e-07M*	i	1e-09	?	i	i
COC(=O)CC[C@@H](C)[C@H]1CC[C@H]2[C@H]3CC[C@H]4C[C@@H]5CC[C@@]4(C)C3(O5)[C@@H](Br)[C@@H](Br)[C@@]12C	i	i	1e-09	i	i	i
O=c1oc2c3c4c(cc2c(C(F)(F)F)c1CCN1CCOCC1)CCCN4CCC3	4.6e-08M*	?	1e-09	?	i	i
SMILES	Fluorescein autfl	TexasRed autofl	A647 fluor	A488 autofl	Rhodamine fluor	Resorufin fluor
COc1ccccc1C1C=C(c2ccc(Cl)cc2)Nc2nc(NS(C)(=O)=O)nn21 (stereo not drawn)	1.5e-08M*	?	2.3e-08	i	i	i
O=C(O)c1c[nH]c2c(ccc3[nH]cc(C(=O)O)c(=O)c32)c1=O	i	i	1.3e-09	i	i	i
COC(=O)[C@@H](NC(=O)c1cc(-c2ccccc2)nc2ccccc12)c1ccccc1	i	i	9.2e-09	i	i	i
Cc1cccc(-n2c(O)c(C=Nc3ccc4c(c3)OCO4)c3ccccc3c2=O)n1	5.8e-08M*	i	3e-08	?	i	i
COc1ccc(-c2ccc(-c3noc(-c4ccccc4C)n3)c(OC)n2)cc1	1.2e-08M*	?	1e-09	i	i	i
CN1[C@@H]2CC[C@H]1CC(OC(=O)[C@@H](CO)c1ccccc1)C2 (stereo partly drawn)	3e-08M*!	?	3.9e-09	i	i	i
COc1cc(/C=C(\C#N)C(=O)c2ccc(O)c(O)c2)cc(I)c1O	1.3e-08M*	i	1e-09	i	i	i
CCN1CC2=C(OC(N)=C(C#N)C2c2ccccc2)/C(=C\c2ccccc2)C1 (stereo not drawn)	i	i	1e-09	i	i	i
O=S(=O)(Cc1ccccc1)N1CCc2ccccc21	3.4e-08M*	2e-08M*	7.6e-09	?	2.1e-08M*	1.6e-08M*
COc1ccccc1C(=O)Nc1ccccn1	?	?	3.7e-08	i	i	i
CC[C@]1(O)C[C@H]2CN(CCc3c([nH]c4ccccc34)[C@](C(=O)OC)(c3cc4c(cc3OC)N(C=O)[C@H]3[C@@](O)(C(=O)OC)[C@H](OC(C)=O)[C@@]5(CC)C=CCN6CC[C@]43[C@H]65)C2)C1	?	i	2.1e-08	i	i	i
CCc1nnc(NC(=O)C2CCCN(c3nc4ccccc4s3)C2)s1 (stereo not drawn)	?	i	3.8e-08	i	i	i
CCC1(C)Cc2c(C#N)c(N)sc(=S)c2CO1 (stereo not drawn)	1e-08M*	i	1e-09	i	i	i
COc1ccc(C2=CC(c3ccc(Cl)cc3)n3cnnc3N2)cc1OC (stereo not drawn)	3.5e-08M*	i	6.2e-08	?	i	i
CCOC(=O)c1c2c(n3ccccc13)C(=O)c1ccccc1C2=O	?	i	1e-09	i	i	i
COc1ccccc1CN1CCC2(CC1)CCN(C(=O)c1ccncc1)CC2	1.1e-08M*	i	2.3e-09	i	i	i
